# Laboratory results published in PubChem BioAssay AID624305 (National Center for Advancing Translational Sciences (NCATS), 2012).
# Records with an inconclusive call do not appear. A call without a number means that no potency is given here. Activity calls are given as the source filed them. The call rests on the fitted dose curve; in most records, active means well fitted activation curve with a large enough effect; inconclusive means small, poorly fitted or top-dose-only effect; inactive means no such curve, though single readings can be large or run the other way.
# Assay: qHTS assay for re-activators of p53 using a Luc reporter: Hit Validation; further: nearly all actives have a fitted effect of over 75% in size
# Conditions: p53-responsive luciferase reporter cells, luminescence, H1299 line expressing heat-sensitive Ala138Val p53; series mostly up to 46.1 µM
# Procedure, shortened: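 H1299 (p53-null) cells stably carrying p53-A138V and a BP100-luciferase reporter, 1000 cells/well, treated 24 h at 37 deg C. Compounds at several concentrations, 1:5 dilution; nocodazole control; luminescence read after 10 min with detection reagent.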
# Potency means the concentration at half of the fitted maximal effect.
row,SMILES,Potency
1,CCOc1ccc(NC(=O)/C=C/c2ccccc2)c([N+](=O)[O-])c1,5.17 µM (active)
2,Cc1cc(C)cc(NC(=O)CSc2nnc(-c3ccccc3C)o2)c1,inactive
3,CCOC(=O)C1=C(C)Nc2ncnn2C1c1c[nH]c2ccccc12 (stereo not drawn),inactive
4,COc1ccc(/C(C)=N/Nc2nccnc2Cl)cc1,16.4 µM (active)
5,COc1ccc(N(C(=O)Nc2ccc(Cl)cc2)C2=NCCC2)cc1,inactive
6,COC(=O)C1=C(C(=O)c2ccccc2)C(c2ccc(OC)c(OC)c2)Nc2nnnn21 (stereo not drawn),inactive
7,COc1cccc(/C=N/Nc2ccc([N+](=O)[O-])cn2)c1O,9.2 µM (active)
8,Oc1cccc2c(NC(=S)Nc3ccc(OC(F)F)cc3)cccc12,inactive
9,O=C(CSc1nnc(-c2ccc(O)cc2)o1)Nc1ccc2c(c1)OCCO2,8.2 µM (active)
10,COc1ccccc1C(=O)CC(=O)c1ccccc1,inactive
11,CC(C)(C)OC(=O)N1CCC(C(=O)Nc2ccc3c(c2)CCC3)CC1,23.1 µM (active)
12,COc1ccc(N2CCN(CCCNC(=O)C3(S(=O)(=O)c4ccc(Cl)cc4)CC3)CC2)cc1,inactive
13,COc1cccc(/C=C2\Oc3ccc(O)cc3C2=O)c1O,inactive
14,O=c1[nH]c2ccc(N/C(=N/S(=O)(=O)c3ccccc3)c3ccccc3)cc2[nH]1,inactive
15,O=C(NNc1c2ccccc2nc2ccccc12)c1ccc(O)cc1,inactive
16,CCc1ccc(-n2cc(-c3ccc([N+](=O)[O-])cc3)[nH]c2=S)cc1,inactive
17,Clc1ccc(OCc2cc(-c3ccccc3)no2)c(Cl)c1,1.16 µM (active)
18,O=C(N/N=C(\c1ccccc1)c1cccnc1)c1cccc(F)c1,16.4 µM (active)
19,O=C(O)/C=C/c1nc(-c2ccccc2)n2ccccc12,inactive

row,SMILES,Potency
1,Cc1nn(-c2ccccc2)c(C)c1/C=N/Nc1nc2ccccc2[nH]1,0.731 µM (active)
2,Oc1ccc(N=Cc2c(O)ccc3ccccc23)cc1,inactive
3,Cc1cc(C(=O)COC(=O)c2cccc(O)c2)c(C)n1C1CC1,0.13 µM (active)
4,OC1(C2(O)CC(c3ccccc3)ON2)CCCCC1 (stereo not drawn),inactive
5,CCCC(=O)NC(c1cccs1)c1cc([N+](=O)[O-])c2cccnc2c1O (stereo not drawn),inactive
6,CCCOc1ccc(-c2cc3onc(-c4ccccc4)c3c(=O)n2C)cc1,5.8 µM (active)
7,Cc1cc(C)cc(OCC(=O)NNC(=O)c2ccccn2)c1,inactive
8,C/C(=C\C(=O)c1ccccc1)Nc1ccc2c(c1)OCO2,2.91 µM (active)
9,CC(=O)c1ccc(NC(=O)CCc2nnc3ccc(NCc4ccco4)nn23)cc1,11.6 µM (active)
10,Cc1cc(C)nc(SCC(=O)OCC(=O)Nc2nc3ccccc3s2)n1,inactive
11,CC12CCC(C(=O)N(CSC(=S)N/N=C\c3ccccc3O)C1=O)C2(C)C (stereo not drawn),inactive
12,CC(=O)Oc1ccc(Cl)cc1/C=C/c1ccc2ccccc2n1,4.61 µM (active)
13,O=C(N/N=C/c1sc(=O)[nH]c1-[n+]1ccc2ccccc2c1)c1ccccc1[O-],inactive
14,Cc1cc(C(c2nnnn2Cc2ccccc2)N2CCOCC2)c(C)n1-c1ccc2c(c1)OCO2 (stereo not drawn),inactive
15,Cc1cc(NC(=O)c2c(F)c(F)c(F)c(F)c2F)no1,inactive
16,COC(=O)Cc1n[nH]c(=S)[nH]c1=O,inactive
17,O=C(NOCc1ccccc1)c1ccc(Cl)cc1,1.84 µM (active)
18,COc1ccc2c(c1)Cc1sc(NC(C)=O)nc1-2,11.6 µM (active)
19,C=C[C@@H]1c2cc(C)ccc2N(S(=O)(=O)c2ccc(C)cc2)[C@H](c2ccccc2C(F)(F)F)C1(C#N)C#N,inactive
